In PubChem BioAssay (Tox21):
Inconclusive results are not listed. The source made the active and inactive calls. Unless noted, the call rests on the fitted dose curve; in most records, active means well fitted curve in the direction sought with a large enough effect in the repeat runs; inconclusive means weak or mixed curves; inactive means no such curve, though single readings can be large; an effect the other way counts as inactive or inconclusive.

Legend:
[1] = qHTS assay to identify small molecule agonists of the hypoxia (HIF-1) signaling pathway - cell viability counter screen (AID 1224844; calls by dose curve; further: nearly all actives have a fitted effect of over 50% in size)
Outline: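 Cytotoxicity measured by CellTiter-Glo ATP luminescence in the wells also read for beta-lactamase signal. Cells were HRE-bla ME-180 (2,000/well, 0.5% dialyzed FBS), exposed to compounds for 17 h at 37C.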

[2] = qHTS assay to identify small molecule agonists of H2AX (AID 1224845; active means well fitted activation curve with a large enough effect in the signal ratio in the repeat runs, not every such curve was filed as active; the % refers to the signal ratio)
Outline: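 Wild-type CHO-K1 cells plated overnight, then exposed 3 hr at 37C to compounds at 15 concentrations (0.76% DMSO). Lysed, then HTRF anti-pH2AX(S139)-cryptate/anti-H2AX-d2 detection after 24 hr at room temperature; emissions 665 and 620 nm.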

[3] = qHTS assay to identify small molecule agonists of the hypoxia (HIF-1) signaling pathway (AID 1224846; active means well fitted activation curve with a large enough effect in the signal ratio in the repeat runs, not every such curve was filed as active; the % refers to the signal ratio)
Outline: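 Compounds added to ME-180 cells carrying hypoxia-response-element beta-lactamase reporter (0.5% dialyzed FBS, 5 h preplating), 17 h at 37C; agonist activity detected by CCF4-AM B/G FRET read-out.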

[4] = qHTS assay to identify small molecule agonists of H2AX - cell viability counter screen (AID 1224847; calls by dose curve; further: top concentration of the series differs between compounds; nearly all actives have a fitted effect of over 30% in size)
Outline: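 Cytotoxicity counter screen in wild-type CHO-K1 cells: a 3 hr compound treatment at 37C across 15 concentrations, followed by CellTiter-Glo luminescence to gauge viable cells.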

[5] = qHTS assay to identify small molecule antagonists of the estrogen related receptor (ERR) signaling pathway from Tox21 library (AID 1224848); further: nearly all actives have a fitted effect of over 50% in size
Outline: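 Tox21 10K compounds in DMSO tested for ERR pathway antagonism in NTP's ERR cell line; 18 h, 37 C exposure; ONE-Glo luminescence.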

[6] = qHTS assay to identify small molecule agonists of the estrogen related receptor (ERR) signaling pathway from Tox21 library (AID 1224849; calls by dose curve; further: nearly all actives have a fitted effect of over 15% in size); conditions: ERR reporter cell line, ONE-Glo luciferase, 18 h; at 92.4 µM (top of the series) unless noted
Outline: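 Luminescent agonist read-out (One-Glo, 30-minute room-temperature incubation) following 18-hour compound treatment at 37 C of the ERR cell line, which had been plated 6 hours before dosing.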

[7] = qHTS RealTime-Glo MT Cell Viability Assay in HepG2 cells - 24 hour (AID 1224867); further: nearly all actives have a fitted effect of over 50% in size
Outline: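 Tox21 10K library screened in qHTS format on HepG2 cells carrying RealTime-Glo reagents. Compounds were added after a 5 h preincubation, and the luminescent signal from continuous culture was measured repeatedly during 40 h treatment.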

[8] = qHTS RealTime-Glo MT Cell Viability Assay in HEK293 cells - 32 hour (AID 1224868); further: top concentration of the series differs between compounds; nearly all actives have a fitted effect of over 50% in size
Outline: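 Luminescence generated by NanoLuc from substrate produced by living HEK293 cells served as the viability signal. Each value reflects the reading at its stated time point during continuous 40 h compound exposure at 37 C.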

[9] = A CellTox Green Cytotoxicity Assay to monitor cytotoxicity in HEK293 cells - 0 hour (AID 1224869); further: nearly all actives have a fitted effect of over 50% in size
Outline: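 Fluorescence from a DNA-binding dye excluded by viable cells was measured repeatedly in the same HEK293 wells (600 cells/well) during continuous compound exposure at 37 C. Each assay gives one read point: 0, 8, 16, 24, 32 or 40 h.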

[10] = qHTS RealTime-Glo MT Cell Viability Assay in HepG2 cells - 40 hour (AID 1224870); further: nearly all actives have a fitted effect of over 50% in size
Outline: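 HepG2 cells mixed with RealTime-Glo MT reagents (NanoLuc plus cell-permeant prosubstrate) were seeded at 600 cells/well, incubated 5 h at 37 C/5% CO2, then pinned with compounds in DMSO; nonlytic luminescence tracked viability during 40 h treatment.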
On the % scale 0 is the no-effect control and ±100 the full control effect.

BrCCCCCBr
inactive: outcome [1] | outcome [2] | outcome [3] | Potency [4] | Potency [5] | activity change, positive = activation [6] 6.39% | outcome [7] | Potency [8] | outcome [9]

C=C(C)C(=O)OCC(C)(C)COC(=O)C(=C)C
inactive: outcome [1] | outcome [2] | outcome [3] | Potency [4] | Potency [5] | activity change, positive = activation [6] 0.866% | outcome [7] | Potency [8] | outcome [9] | outcome [10]

CC(C)CC(=O)O
inactive: outcome [1] | outcome [2] | outcome [3] | Potency [4] | Potency [5] | activity change, positive = activation [6] 4.14% | outcome [7] | Potency [8] | outcome [9]

COc1cc(C(=S)N2CCOCC2)cc(OC)c1OC
inactive: outcome [1] | outcome [2] | outcome [3] | Potency [4] | Potency [5] | activity change, positive = activation [6] -0.791% [at 42.5 µM] | outcome [7] | Potency [8] | outcome [9] | outcome [10]

Nc1ccc([N+](=O)[O-])c(N)c1
inactive: outcome [1] | outcome [2] | outcome [3] | Potency [4] | Potency [5] | activity change, positive = activation [6] 5.15% | outcome [7] | Potency [8] | outcome [9]

C[C@@H](Oc1ccc(CNC(=O)c2cccnc2Oc2ccc3c(c2)OCO3)c(F)c1)C(=O)O
inactive: outcome [1] | outcome [2] | outcome [3] | Potency [4] | Potency [5] | activity change, positive = activation [6] 4.43% | outcome [7] | Potency [8] | outcome [9] | outcome [10]

Cc1cccc(C)c1OCC(C)N (stereo not given)
inactive: outcome [1] | outcome [2] | outcome [3] | Potency [4] | Potency [5] | activity change, positive = activation [6] -2% [at 42.5 µM] | outcome [7] | Potency [8] | outcome [9]

Cc1c(I)c(=O)n(-c2ccccc2)n1C
inactive: outcome [1] | outcome [2] | outcome [3] | Potency [4] | Potency [5] | activity change, positive = activation [6] 2.79% [at 42.5 µM] | outcome [7] | Potency [8] | outcome [9] | outcome [10]

CCn1ccc(NS(=O)(=O)c2ccc(N)cc2)nc1=O
inactive: outcome [1] | outcome [2] | outcome [3] | Potency [4] | Potency [5] | activity change, positive = activation [6] 3.61% [at 42.5 µM] | outcome [7] | Potency [8] | outcome [9] | outcome [10]

CCCCOC(=O)c1ccccc1
inactive: outcome [1] | outcome [2] | outcome [3] | Potency [4] | Potency [5] | activity change, positive = activation [6] 1.54% | outcome [7] | Potency [8] | outcome [9] | outcome [10]

C=C(C)C(=O)OCCOP(=O)(O)OCCOC(=O)C(=C)C
inactive: outcome [1] | outcome [2] | outcome [3] | Potency [4] | Potency [5] | activity change, positive = activation [6] 5.76% | outcome [7] | Potency [8] | outcome [9] | outcome [10]

COC(=O)C1CC(=O)C(C(=O)OC)CC1=O (stereo not given)
inactive: activity change, negative = cytotoxicity [1] 4.68% [at 6.97 µM] | activation (H2AX phosphorylation) [2] 1.21% [at 14 µM] | activation [3] 0.935% [at 7.01 µM] | activity change, negative = cytotoxicity [4] -2.76% [at 14 µM] | activity, negative = inhibition [5] -0.445% [at 8.39 µM] | activity change, positive = activation [6] -0.229% [at 8.39 µM] | activity change, negative = cytotoxicity [7] 1.03% [at 6.97 µM] | activity change, negative = cytotoxic [8] 1.1% [at 6.97 µM] | cytotoxicity [9] -3.09% [at 6.97 µM]

COP(=O)(OC)OC(c1ccc(Cl)cc1)P(=O)(OC)OC (stereo not given)
inactive: outcome [1] | outcome [2] | outcome [3] | Potency [4] | Potency [5] | activity change, positive = activation [6] 1.9% [at 42.5 µM] | outcome [7] | Potency [8] | outcome [9] | outcome [10]

CCc1ccc(C=O)cc1
inactive: outcome [1] | outcome [2] | outcome [3] | Potency [4] | Potency [5] | activity change, positive = activation [6] 5.25% | outcome [7] | Potency [8] | outcome [9]

COc1nccnc1NS(=O)(=O)c1ccc(N)cc1
inactive: outcome [1] | outcome [2] | outcome [3] | Potency [4] | Potency [5] | activity change, positive = activation [6] -1.96% [at 42.5 µM] | outcome [7] | Potency [8] | outcome [9] | outcome [10]

CC(C)CC(C)CC(C)CC(C)COC(=O)c1ccccc1C(=O)OCC(C)CC(C)CC(C)CC(C)C (stereo not given)
inactive: outcome [1] | outcome [2] | outcome [3] | Potency [4] | Potency [5] | activity change, positive = activation [6] -6.15% | outcome [7] | outcome [9] | outcome [10]

C=C1CC/C=C(\C)CC[C@@H]2[C@@H]1CC2(C)C
inactive: outcome [1] | outcome [2] | outcome [3] | Potency [4] | Potency [5] | activity change, positive = activation [6] 0.265% | Potency [8] | outcome [9]

COc1ccc2nc(SCc3ncc(C)c(OC)c3C)[nH]c2c1
inactive: outcome [1] | outcome [2] | outcome [3] | Potency [4] | Potency [5] | activity change, positive = activation [6] -13.6% [at 42.5 µM] | outcome [7] | outcome [9]

COCCOCCOCCOCCOCCO
inactive: outcome [1] | outcome [2] | outcome [3] | Potency [4] | Potency [5] | activity change, positive = activation [6] 2.08% | outcome [7] | outcome [9] | outcome [10]

COC(=O)CCc1ccc(OCC(O)CNC(C)C)cc1 (stereo not given)
inactive: outcome [1] | outcome [2] | outcome [3] | Potency [4] | Potency [5] | activity change, positive = activation [6] 8.83% [at 42.5 µM] | outcome [7] | Potency [8] | outcome [9] | outcome [10]

C=C(C)C(=O)OCCNC(C)(C)C
inactive: outcome [1] | outcome [2] | outcome [3] | Potency [4] | Potency [5] | activity change, positive = activation [6] -2.14% | outcome [7] | Potency [8] | outcome [9] | outcome [10]

C[Si](C)(C)C
inactive: outcome [1] | outcome [2] | outcome [3] | Potency [4] | Potency [5] | activity change, positive = activation [6] -1.98% | outcome [7] | outcome [9]

O=C(NCCN1CCOCC1)c1ccc(Cl)cc1
inactive: outcome [1] | outcome [2] | outcome [3] | Potency [4] | Potency [5] | activity change, positive = activation [6] 9.75% [at 42.5 µM] | outcome [7] | outcome [9] | outcome [10]
